A short description of assay [1]: qHTS of pediatric cancer cell lines to identify multiple opportunities for drug repurposing: Primary screen for TC32 cells (AID 1347089). Further: nearly all actives have a fitted effect of over 60% in size. Further: potency means the concentration at half of the fitted maximal effect. The note with it: TC32 Ewing sarcoma viability, CellTiter-Glo luminescence, 48 h; series mostly up to 45.8 µM. Put shortly: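 TC32 cells, 500-1,000/well in growth medium, compound-treated 48 h at 37 °C; viability from CellTiter-Glo luminescence. Primary screen: MIPE 11-point (0.78 nM–46 µM final), NPC 8-point (0.59 nM–46 µM final); confirmatory at 11-point dilutions.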

A short description of assay [2]: qHTS of pediatric cancer cell lines to identify multiple opportunities for drug repurposing: Primary screen for DAOY cells (AID 1347090). Further: potency means the concentration at half of the fitted maximal effect; nearly all actives have a fitted effect of over 55% in size. As to conditions: DAOY medulloblastoma viability, CellTiter-Glo luminescence, 48 h; series mostly up to 46 µM. In short, it runs like this: (§1)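 Cell viability, CellTiter-Glo luminescence; 500-1,000 cells/well, 8- or 11-point titration, 48 h compound exposure at 37 degrees C, 5% CO2. Controls: DMSO neutral, bortezomib 2.3 µM final as positive.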
On the technique in general: Quantitative high-throughput screening tests each substance at several concentrations.

Assay [3] in a line: qHTS of pediatric cancer cell lines to identify multiple opportunities for drug repurposing: Primary screen for SJ-GBM2 cells (AID 1347091). Further: potency means the concentration at half of the fitted maximal effect. As to conditions: SJ-GBM2 viability, CellTiter-Glo luminescence, 48 h; series mostly up to 46 µM. Put shortly: as §1
Assay [4] in a line: qHTS of pediatric cancer cell lines to identify multiple opportunities for drug repurposing: Primary screen for SK-N-MC cells (AID 1347093). Further: potency means the concentration at half of the fitted maximal effect. The note with it: SK-N-MC viability, CellTiter-Glo luminescence, 48 h; series mostly up to 46 µM. Put shortly: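 Metabolically active cells were quantified by ATP-dependent luminescence (CellTiter-Glo, 15 min at room temperature) following 48 h treatment. Cells had been plated at 500-1,000 per well and settled for 5 h beforehand.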

Assay [5] in a line: qHTS of pediatric cancer cell lines to identify multiple opportunities for drug repurposing: Primary screen for BT-37 cells (AID 1347094). Further: potency means the concentration at half of the fitted maximal effect. The note with it: BT-37 viability, CellTiter-Glo luminescence, 48 h; series mostly up to 57.3 µM. Put shortly: (§2)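 Readout: CellTiter-Glo luminescence, 48 h treatment. Controls DMSO (neutral) and bortezomib 2.3 µM final (positive). Potency and efficacy taken from primary-screen concentration-response curves.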

Assay [6] is described as follows: qHTS of pediatric cancer cell lines to identify multiple opportunities for drug repurposing: Primary screen for NB-EBc1 cells (AID 1347095). Further: potency means the concentration at half of the fitted maximal effect. As to conditions: NB-EBc1 neuroblastoma viability, CellTiter-Glo luminescence, 48 h; series mostly up to 46 µM. Put shortly: as §2
Assay [7] in a line: qHTS of pediatric cancer cell lines to identify multiple opportunities for drug repurposing: Primary screen for Saos-2 cells (AID 1347097). Further: potency means the concentration at half of the fitted maximal effect; nearly all actives have a fitted effect of over 40% in size. As to conditions: Saos-2 viability, CellTiter-Glo ATP luminescence, 48 h; series mostly up to 46 µM. In short, it runs like this: as §2
Assay [8] in a line: qHTS of pediatric cancer cell lines to identify multiple opportunities for drug repurposing: Primary screen for SK-N-SH cells (AID 1347098). Further: nearly all actives have a fitted effect of over 65% in size. Further: potency means the concentration at half of the fitted maximal effect. As to conditions: SK-N-SH viability, CellTiter-Glo luminescence, 48 h; series mostly up to 57 µM. Put shortly: (§3)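 Cells (500-1,000/well) rested 5 h, then received compounds for 48 h; metabolically active cells were measured by CellTiter-Glo luminescence. Final concentrations spanned up to 46 µM (MIPE, 11-point) or 0.59 nM-46 µM (NPC, 8-point) in primary screens, 11-point in follow-ups.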

Assay [9] in a line: qHTS of pediatric cancer cell lines to identify multiple opportunities for drug repurposing: Primary screen for LAN-5 cells (AID 1347100). Further: potency means the concentration at half of the fitted maximal effect. The note with it: LAN-5 neuroblastoma viability, CellTiter-Glo luminescence, 48 h; series mostly up to 46 µM. Put shortly: as §3
A short description of assay [10]: qHTS of pediatric cancer cell lines to identify multiple opportunities for drug repurposing: Primary screen for BT-12 cells (AID 1347101). Further: potency means the concentration at half of the fitted maximal effect; nearly all actives have a fitted effect of over 25% in size. The note with it: BT-12 viability, CellTiter-Glo luminescence, 48 h; series mostly up to 57.3 µM. Put shortly:
as §3

Assay [11] is described as follows: qHTS of pediatric cancer cell lines to identify multiple opportunities for drug repurposing: Primary screen for OHS-50 cells (AID 1347103). Further: nearly all actives have a fitted effect of over 40% in size. Further: potency means the concentration at half of the fitted maximal effect. The note with it: OHS-50 osteosarcoma viability, CellTiter-Glo luminescence, 48 h; series mostly up to 57.3 µM. Put shortly: as §3
The nature of assay [12]: qHTS of pediatric cancer cell lines to identify multiple opportunities for drug repurposing: Primary screen for RD cells (AID 1347104). Further: potency means the concentration at half of the fitted maximal effect; nearly all actives have a fitted effect of over 55% in size. The note with it: RD rhabdomyosarcoma viability, CellTiter-Glo luminescence, 48 h; series mostly up to 46 µM. In short, it runs like this: as §2
The nature of assay [13]: qHTS of pediatric cancer cell lines to identify multiple opportunities for drug repurposing: Primary screen for A673 cells (AID 1347092). Further: potency means the concentration at half of the fitted maximal effect; nearly all actives have a fitted effect of over 45% in size. The note with it: A673 Ewing sarcoma viability, CellTiter-Glo ATP luminescence, 48 h; series mostly up to 46 µM. In short, it runs like this: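 A673 cells (500-1,000 cells/well) were treated 48 hours at 37 degrees C with compounds at 11-point (0.78 nM to 46 µM) or 8-point (0.59 nM to 46 µM) dilutions. Viability read by CellTiter-Glo luminescence; concentration-response curves fitted.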

Assay [14] is described as follows: qHTS of pediatric cancer cell lines to identify multiple opportunities for drug repurposing: Primary screen for U-2 OS cells (AID 1347096). Further: nearly all actives have a fitted effect of over 50% in size. As to conditions: U-2 OS viability, CellTiter-Glo luminescence, 48 h; series mostly up to 46 µM. Put shortly:
as §3

Assay [15] is described as follows: qHTS of pediatric cancer cell lines to identify multiple opportunities for drug repurposing: Primary screen for NB1643 cells (AID 1347099). Further: potency means the concentration at half of the fitted maximal effect; nearly all actives have a fitted effect of over 50% in size. As to conditions: NB1643 neuroblastoma viability, CellTiter-Glo luminescence, 48 h; series mostly up to 46 µM. Put shortly:
as §2

Assay [16] can be described thus: qHTS of pediatric cancer cell lines to identify multiple opportunities for drug repurposing: Primary screen for Rh18 cells (AID 1347102). Further: potency means the concentration at half of the fitted maximal effect; nearly all actives have a fitted effect of over 65% in size. As to conditions: Rh18 rhabdomyosarcoma viability, CellTiter-Glo luminescence, 48 h; series mostly up to 46 µM. In short, it runs like this: as §3

Inconclusive results are not listed. Calls of active or inactive are those of the source. The call rests on the fitted dose curve; in most records, active means well fitted curve in the direction sought with a large enough effect; inconclusive means small, poorly fitted or top-dose-only effect, or another doubt; inactive means no such curve, though single readings can be large; an effect the other way counts as inactive or inconclusive.

Turning to `CNC(=O)CN1CCC(Oc2cc3c(Nc4cccc(Cl)c4F)ncnc3cc2OC)CC1`, the Potency in assay [1] was 930 nM (active); in assay [2], 9.3 nM (active); in assay [3], 1 nM (active); in assay [4], 5.3 nM (active); in assay [5], 1 nM (active); in assay [6], 6.6 nM (active). The Potency was 18.7 nM (active) in [7]; 60.7 nM (active) in [8]; 1 nM (active) in assay [9]; 1.4 nM (active) in [10]; 1 nM (active) in assay [11]; 2.6 nM (active) in [12].
In the case of `Nc1ccc(C(=O)c2cc3c(ccc4ccccc43)[nH]2)cc1`, the Potency in assay [1] was 7390 nM (active); in assay [3], 2350 nM (active); in [13] it was 2960 nM (active); in [4], 2090 nM (active); in assay [5], 7690 nM (active); in [7], 2350 nM (active). Also, the Potency was 7640 nM (active) in [8]; 16600 nM (active) in assay [15]; 833 nM (active) in assay [9]; 9680 nM (active) in assay [10]; 10900 nM (active) in assay [11]; 5900 nM (active) in assay [12]. Further, the Potency entry in [14] is “inactive”.
For the compound `Cc1cnc(-c2cnc(NCCNc3ccc(C#N)cn3)nc2-c2ccc(Cl)cc2Cl)[nH]1`, the Potency result in [1], in assay [5], in assay [14], in assay [9] and in assay [11] was “inactive” each time. The Potency in [2] was 14800 nM (active); in [13], 1870 nM (active); in assay [4], 105 nM (active); in assay [12] it was 20900 nM (active).
`CC(C)CC(=O)Nc1n[nH]c2c1CN(C(=O)C1CCN(C)CC1)C2(C)C`: the Potency was 5870 nM (active) in [1]; 11800 nM (active) in [2]; 1480 nM (active) in assay [3]; 187 nM (active) in assay [13]; 485 nM (active) in [5]; 5260 nM (active) in assay [7]. The Potency in [10] was 2430 nM (active); in assay [11] it was 3430 nM (active); in assay [12] it was 2350 nM (active).
As to `Cc1c(NC(=O)OC[C@@H]2COCCN2)cn2ncnc(Nc3ccc4c(cnn4Cc4cccc(F)c4)c3)c12`, the Potency entry in assay [1] was “inactive”. Moreover, the Potency is 74.3 nM (active) in assay [2]; 46.9 nM (active) in [13]; 93.5 nM (active) in [4]; 20900 nM (active) in assay [9]; 24300 nM (active) in assay [10].
With `CNC(=O)c1c(F)cccc1Nc1nc(Nc2cc3c(cc2OC)CCN3C(=O)CN(C)C)nc2[nH]ccc12`, the Potency is 5870 nM (active) in assay [1]; 118 nM (active) in [2]; 93.5 nM (active) in [13]; 14.8 nM (active) in assay [4]; 332 nM (active) in [6]; 2090 nM (active) in assay [7]. The Potency in [8] was 8570 nM (active); in [15], 132 nM (active); in assay [16], 8330 nM (active); in assay [11], 344 nM (active); in [12], 662 nM (active). For the same compound, in assay [14], the Potency entry was “inactive”.
As for `CCCCCN(CCC12CC3CC(CC(C3)C1)C2)C(=O)NCCCc1ccncc1`, the Potency result in [1], in assay [14] and in assay [8] was “inactive” in each case. Further, the Potency in assay [3] is 18700 nM (active); in assay [13] it was 18700 nM (active); in assay [4] it was 16600 nM (active); in assay [5], 24300 nM (active); in assay [6] it was 20900 nM (active); in [7] it was 18700 nM (active). Moreover, the Potency was 16600 nM (active) in [9] and 19300 nM (active) in assay [11].

Source of the values: PubChem BioAssay (NCATS).
